Laboratory results: PubChem BioAssay
The source made the active and inactive calls. Unless noted, the rule behind the calls is not given here.

Assays:
[1] = HepG2 liver cancer cell viability effects, profiling panel, resazurin fluorescence, 24 h, PK04 Diversity Set (AID 1172); conditions: higher = more signal
[2] = basal S. cerevisiae growth modulation, no modifier, primary screen, OD600, strain BY4716, 24 h, basal condition (AID 1173); conditions: OD600, 24 h, higher = more signal, called active from +8 up or from −8 down
[3] = MM1S myeloma cell viability, profiling panel, resazurin fluorescence, basal, 24 h, PK04 Diversity Set (AID 1174); conditions: higher = more signal, called active from +8 up or from −8 down;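 note: MM1S multiple myeloma cell line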
[4] = molecular target: Dihydroorotate dehydrogenase (quinone), mitochondrial (Plasmodium falciparum (isolate 3D7)) (UniProt Q08210); assay: PfDHODH enzyme inhibitors, primary screen, biochemical, C-terminal His tag, absorbance 600 nm (AID 1175); conditions: DCIP absorbance 600 nm, higher = more signal, called active from +8 up or from −8 down;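 note: recombinant parasite enzyme with a five histidine tag at its C terminus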
[5] = P. aeruginosa biofilm formation inhibitors, primary screen, strain PAO1, LB-PBS medium, absorbance 600 nm (AID 1176); conditions: P. aeruginosa PAO1 growth/biofilm, A600, 12 h; higher = more signal
[6] = S. cerevisiae RM11-1a growth modifiers, primary screen, strain RM11-1a, OD600, basal, 24 h (AID 1177); conditions: OD600, 24 h, higher = more signal, called active from +8 up or from −8 down;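 note: cultures grown under basal conditions with no added stressor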
[7] = E. coli acrAB mutant growth effects, primary screen, E. coli filamentation inducers, strain DRC39, OD650, 24 h (AID 1178); conditions: higher = more signal, called active from +8 up or from −8 down;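 note: growth measured as culture turbidity by optical density at 650 nm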
[8] = E. coli acrAB mutant growth effects, primary screen, E. coli filamentation inducers, strain DRC39, OD650, 48 h (AID 1179);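 note: screen aims at cell division blockers that make cells filament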; conditions: E. coli DRC39 delta-acrAB growth, higher = more signal, called active from +8 up or from −8 down
[9] = RPMI8226 myeloma cell viability, profiling panel, resazurin fluorescence, basal, 24 h, PK04 Diversity Set (AID 1180); conditions: higher = more signal;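 note: RPMI8826 multiple myeloma cell line at 5000 cells per well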
[10] = molecular target: E3 ubiquitin-protein ligase XIAP (Homo sapiens) (UniProt P98170); assay: XIAP binders, primary screen, biophysical, small-molecule microarray, fluorescence 635 nm (AID 1181); conditions: small-molecule microarray binding, higher = more signal;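 note: score merges 667 nm emission and signal to noise over triplicate slides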
[11] = tested on: XIP peptide (Xip251-270) binding; assay: small-molecule binders of XIP peptide, primary screen, biochemical, small-molecule microarray, fluorescence 635/667 nm, 0.1 µg/mL protein (AID 1182); conditions: fluorescent protein binding, 635 nm, higher = more signal, called active from +8 up or from −8 down
[12] = tested on: XIP peptide (Xip251-270); assay: small-molecule binders of XIP peptide, primary screen, biochemical, small-molecule microarray, fluorescence 635/667 nm, 0.5 µg/mL protein (AID 1183); conditions: small-molecule microarray binding, fluorescence 635 nm; higher = more signal
[13] = Plasmodium falciparum growth inhibition, primary screen, strain 3D7, DAPI fluorescence, 100 nL (AID 1184);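 note: parasites grown inside human red blood cells in medium with human serum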; conditions: P. falciparum 3D7 growth, 3 d, higher = more signal
[14] = molecular target: Homeobox protein Hox-A13 (Mus musculus) (UniProt Q62424); assay: inhibitors of HoxA13-DNA binding, primary screen, biochemical, fluorescence polarization, labeled oligonucleotide (AID 1185); conditions: 15 min, higher = more signal, called active from +8 up or from −8 down
[15] = inhibitors of hydroxyurea-induced Chk1 phosphorylation, primary screen, imaging, HeLa, phospho-Chk1 antibody, percent positive cells (AID 1186); conditions: hydroxyurea-induced phospho-Chk1 immunofluorescence imaging, higher = more signal
[16] = inhibitors of hydroxyurea-induced Chk1 phosphorylation, primary screen, imaging, HeLa, phospho-Chk1 nuclear intensity (AID 1187); conditions: hydroxyurea-induced phospho-Chk1 immunofluorescence imaging, higher = more signal

Sequence of E3 ubiquitin-protein ligase XIAP (Homo sapiens) (P98170 whole entry, looked up): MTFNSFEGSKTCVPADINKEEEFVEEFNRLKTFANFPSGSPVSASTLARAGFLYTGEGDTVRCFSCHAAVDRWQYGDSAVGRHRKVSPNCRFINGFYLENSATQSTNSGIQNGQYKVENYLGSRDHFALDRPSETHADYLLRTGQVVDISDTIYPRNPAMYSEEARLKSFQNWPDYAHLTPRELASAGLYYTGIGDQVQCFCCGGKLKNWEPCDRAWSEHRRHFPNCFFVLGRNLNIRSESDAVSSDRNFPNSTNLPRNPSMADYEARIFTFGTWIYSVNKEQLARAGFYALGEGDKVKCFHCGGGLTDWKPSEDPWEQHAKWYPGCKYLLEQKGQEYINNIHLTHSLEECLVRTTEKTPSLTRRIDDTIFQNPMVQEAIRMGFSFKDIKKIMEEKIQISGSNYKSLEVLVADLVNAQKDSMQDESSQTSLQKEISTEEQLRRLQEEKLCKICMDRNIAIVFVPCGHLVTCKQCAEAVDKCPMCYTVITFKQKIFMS
Sequence of Dihydroorotate dehydrogenase (quinone), mitochondrial (Plasmodium falciparum (isolate 3D7)) (Q08210 whole entry, looked up): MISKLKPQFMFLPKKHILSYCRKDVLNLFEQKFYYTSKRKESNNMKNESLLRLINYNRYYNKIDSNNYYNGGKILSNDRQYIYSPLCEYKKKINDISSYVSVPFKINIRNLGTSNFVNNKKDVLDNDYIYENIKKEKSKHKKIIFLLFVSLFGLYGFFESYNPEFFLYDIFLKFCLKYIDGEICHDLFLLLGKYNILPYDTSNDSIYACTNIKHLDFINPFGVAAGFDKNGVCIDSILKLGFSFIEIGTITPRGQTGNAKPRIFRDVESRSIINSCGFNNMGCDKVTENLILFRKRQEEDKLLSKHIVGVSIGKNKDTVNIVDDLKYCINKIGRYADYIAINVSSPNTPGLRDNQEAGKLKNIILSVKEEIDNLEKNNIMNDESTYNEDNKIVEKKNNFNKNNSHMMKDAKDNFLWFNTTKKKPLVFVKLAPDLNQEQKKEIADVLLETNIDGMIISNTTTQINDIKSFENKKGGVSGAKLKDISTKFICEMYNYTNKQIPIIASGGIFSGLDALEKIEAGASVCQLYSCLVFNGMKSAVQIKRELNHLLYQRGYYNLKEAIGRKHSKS
Sequence of Homeobox protein Hox-A13 (Mus musculus) (Q62424 whole entry, looked up): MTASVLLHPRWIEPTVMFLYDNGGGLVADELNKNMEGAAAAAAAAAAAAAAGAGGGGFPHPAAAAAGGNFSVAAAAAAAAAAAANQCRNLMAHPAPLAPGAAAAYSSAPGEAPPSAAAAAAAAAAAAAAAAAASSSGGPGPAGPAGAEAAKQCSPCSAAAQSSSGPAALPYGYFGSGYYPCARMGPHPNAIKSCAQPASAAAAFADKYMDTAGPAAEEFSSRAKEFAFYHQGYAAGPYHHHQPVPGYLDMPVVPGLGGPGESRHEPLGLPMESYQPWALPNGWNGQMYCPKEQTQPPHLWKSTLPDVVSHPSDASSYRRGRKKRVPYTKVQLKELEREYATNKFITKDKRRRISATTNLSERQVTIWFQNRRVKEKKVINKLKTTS

Compound	z-score [1]	z-score [2]	z-score [3]	composite z-score [4]	z-score [5]	z-score [6]	z-score [7]	z-score [8]	z-score [9]	composite z-score [10]	composite z-score [11]	composite z-score [12]	z-score [13]	z-score [14]	z-score [15]	z-score [16]
COc1ccc([Si](C)(C)[C@H]2[C@H](CCn3cc([C@H](O)c4ccccc4)nn3)O[C@@]3(C(=O)N(Cc4ccc(N5CCC5=O)cc4)c4ccccc43)[C@@H]2C)cc1	-0.225	0.309 (inactive)	-0.771 (inactive)	0.65 (inactive)	0.401 (inactive)	1.07 (inactive)	0.0302 (inactive)	-0.422 (inactive)	-0.0897	-0.022	0.588 (inactive)	0.576	-1.87	-2.79 (inactive)	-0.162 (inactive)	-0.628 (inactive)
O=C(N1CCCCC1)[C@@]1(Cc2ccccc2)COC(c2ccc(OCCCO)cc2)=N1	0.271	-5.06 (inactive)	-0.949 (inactive)	-0.447 (inactive)	0.258 (inactive)	2.13 (inactive)	0.401 (inactive)	0.0519 (inactive)	0.482	0.284	1.07 (inactive)	0.819	-1.77	-5.09 (inactive)	-0.542 (inactive)	-0.344 (inactive)
COCCCNC(=O)[C@]1(Cc2ccccc2CN=[N+]=[N-])N=C(c2ccc(OCCCO)cc2)O[C@@H]1c1ccccc1	1.27	-0.682 (inactive)	-1.48 (inactive)	0.633 (inactive)	-0.441 (inactive)	0.916 (inactive)	1.18 (inactive)	0.422 (inactive)	-3.11	0.216	0.0968 (inactive)	0.598	-2.41	-6.44 (inactive)	-0.401 (inactive)	-0.24 (inactive)
Cc1ccc(S[C@]2(C(=O)NC(C)C)CC(=O)N(C3Cc4ccccc4C3)[C@@H]2c2ccc(CO)cc2I)cc1	-0.703	-3.55 (inactive)	-3.17 (inactive)	-2.86 (inactive)	0.379 (inactive)	-0.639 (inactive)	0.525 (inactive)	0.969 (inactive)	-2.08	-0.0795	-0.325 (inactive)	0.86	-0.619	-2.24 (inactive)	0.425 (inactive)	0.191 (inactive)
CCOC(=O)C[C@H]1[C@H](OC(=O)c2ccc(-c3ccccc3)cc2)[C@@H](NC(=O)C2CCCCC2)c2cc(OCCCO)ccc2N1C(=O)c1ccccc1	-0.755	1.44 (inactive)	-0.464 (inactive)	0.141 (inactive)	0.656 (inactive)	0.925 (inactive)	-0.406 (inactive)	-0.566 (inactive)	-0.95	0.0623	-0.264 (inactive)	0.379	-0.723	-2.07 (inactive)	-0.0374 (inactive)	0.0385 (inactive)
COC(=O)C(CC#Cc1ccc2c(c1)[C@]1(C(=O)N2)[C@H](C(=O)O)[C@H]2C(=O)O[C@H](c3ccccc3)[C@H](c3ccccc3)N2[C@@H]1c1ccccc1OCCO)C(=O)OC	0.289	-0.307 (inactive)	0.0819 (inactive)	-18.9 (active)	2.07 (inactive)	2.55 (inactive)	0.698 (inactive)	0.202 (inactive)	-4.42	-0.0673	0.341 (inactive)	0.853	-2.06	-6.38 (inactive)	-0.244 (inactive)	-0.674 (inactive)
COC(=O)c1c(CC[C@@H](CO)NC(=O)N[C@H](Cn2cc(-c3ccccc3C)nn2)C(C)C)oc(C(C)=O)c1C(=O)OC	-0.329	-0.723 (inactive)	0.173 (inactive)	-3.09 (inactive)	0.574 (inactive)	-0.489 (inactive)	0.173 (inactive)	-0.488 (inactive)	-0.371	0.211	-0.0077 (inactive)	-0.0163	-1.85	-0.127 (inactive)	1.16 (inactive)	0.823 (inactive)
CCOC(=O)[C@@H]1[C@@H]2C(=O)N(CC)C(=O)[C@@H]2C[C@@H]1Sc1ccccc1	0.0632	-0.325 (inactive)	-0.33 (inactive)	0.917 (inactive)	0.257 (inactive)	0.866 (inactive)	-0.638 (inactive)	-0.894 (inactive)	-0.458	-0.127	-0.266 (inactive)	0.313	-0.555	-4.73 (inactive)	0.899 (inactive)	0.647 (inactive)
CN(C)CCCNC(=O)[C@@H]1c2ccccc2C(=O)N(Cc2ccc(OC(F)(F)F)cc2)[C@H]1c1ccc(CO)cc1	-0.39	0.0639 (inactive)	0.983 (inactive)	0.853 (inactive)	0.407 (inactive)	1 (inactive)	0.897 (inactive)	-0.193 (inactive)	0.818	-0.117	0.323 (inactive)	0.721	-1.9	-3.41 (inactive)	-0.234 (inactive)	-0.296 (inactive)
O=C1NC(=O)C2C1C=CC(C(O)c1ccc3c(c1)OCO3)N2Nc1ccccn1 (configuration not stated)	-0.861	-0.117 (inactive)	-0.854 (inactive)	0.315 (inactive)	1.89 (inactive)	-0.86 (inactive)	0.812 (inactive)	1.3 (inactive)	-0.431	0.0185	0.307 (inactive)	0.247	0.453	-1.69 (inactive)	0.095 (inactive)	0.14 (inactive)
C=CCC(OC(C)=O)[C@@H]1[C@@H](N(Cc2cc3ccccc3o2)C(=O)c2ccc(C)cc2)c2cc(OCCCO)ccc2N1C(=O)Cc1ccc2ccccc2c1 (some centres not stated)	0.85	0.0206 (inactive)	-0.589 (inactive)	0.507 (inactive)	-0.501 (inactive)	0.554 (inactive)	0.964 (inactive)	1.08 (inactive)	0.305	0.162	-0.303 (inactive)	-0.419	-0.429	-1.45 (inactive)	0.0151 (inactive)	0.0749 (inactive)
C[C@]12C(=O)N(CCCCCCO)[C@@H]3C(=O)N(c4ccc(Cl)cc4)CC=CC31O[C@@H]1/C=C\CCCOC(=O)C12 (some centres not stated)	-0.578	-1.3 (inactive)	0.423 (inactive)	-0.699 (inactive)	-0.0558 (inactive)	-1.29 (inactive)	-0.0299 (inactive)	0.692 (inactive)	1.05	-0.235	-0.295 (inactive)	-0.0821	-0.692	-4.68 (inactive)	-0.659 (inactive)	0.264 (inactive)
C=CC[C@]12N=C(c3ccc(OCCCO)cc3)O[C@H]1c1ccccc1N(C)C2=O	-0.782	-1.62 (inactive)	-1.54 (inactive)	0.582 (inactive)	0.345 (inactive)	1.27 (inactive)	0.105 (inactive)	-0.487 (inactive)	-1.28	-0.031	2.91 (inactive)	0.842	-2.33	-4.31 (inactive)	-0.0503 (inactive)	-0.394 (inactive)
CC(C)N1C(=O)[C@@]2(c3ccc([N+](=O)[O-])cc3)CC(=O)N(C3CCCCC3)[C@@H]2c2ccc(CO)cc21	1.86	0.833 (inactive)	0.927 (inactive)	-13.8 (active)	-0.0065 (inactive)	-0.466 (inactive)	0.026 (inactive)	-0.303 (inactive)	0.833	0.0037	0.888 (inactive)	0.287	0.501	0.0267 (inactive)	-0.135 (inactive)	-0.141 (inactive)
COC(=O)C1(Cc2ccccc2)C=C2C(=C(c3ccccc3)C(=O)C2C)CN1 (configuration not stated)	-1.33	0.369 (inactive)	-2.99 (inactive)	-1.03 (inactive)	1.04 (inactive)	0.109 (inactive)	-1.25 (inactive)	-0.628 (inactive)	-1.78	-0.217	-0.401 (inactive)	0.691	-0.246	-9.2 (active)	0.222 (inactive)	0.532 (inactive)
[N-]=[N+]=NCc1ccccc1C[C@]1(C(=O)NCC(O)CO)N=C(c2ccc(OCCCO)cc2)O[C@H]1c1ccccc1CN=[N+]=[N-] (some centres not stated)	-0.459	-0.804 (inactive)	-0.449 (inactive)	-0.212 (inactive)	1.09 (inactive)	0.18 (inactive)	0.78 (inactive)	-0.012 (inactive)	-0.881	-0.149	0.311 (inactive)	0.75	-2.78	-0.829 (inactive)	0.458 (inactive)	0.414 (inactive)
C=C[C@H](COC(C)=O)NS(=O)(=O)c1ccc(Br)cc1	0.266	-1.05 (inactive)	-0.05 (inactive)	-1.08 (inactive)	-0.18 (inactive)	0.579 (inactive)	0.165 (inactive)	-0.0304 (inactive)	-0.675	-0.0627	-0.111 (inactive)	0.238	0.463	-0.189 (inactive)	-0.655 (inactive)	-0.782 (inactive)
